This passage reports inhibition results from ChEMBL document CHEMBL1961873, “Compounds: GSK PKIS; Assays: Nanosyn kinase panel” (2012).

Assay [1] has as its target T1, 3-phosphoinositide-dependent protein kinase 1 (Homo sapiens) (UniProt O15530).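 Also: values are mean inhibition of PDK1.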
T1 sequence (whole entry): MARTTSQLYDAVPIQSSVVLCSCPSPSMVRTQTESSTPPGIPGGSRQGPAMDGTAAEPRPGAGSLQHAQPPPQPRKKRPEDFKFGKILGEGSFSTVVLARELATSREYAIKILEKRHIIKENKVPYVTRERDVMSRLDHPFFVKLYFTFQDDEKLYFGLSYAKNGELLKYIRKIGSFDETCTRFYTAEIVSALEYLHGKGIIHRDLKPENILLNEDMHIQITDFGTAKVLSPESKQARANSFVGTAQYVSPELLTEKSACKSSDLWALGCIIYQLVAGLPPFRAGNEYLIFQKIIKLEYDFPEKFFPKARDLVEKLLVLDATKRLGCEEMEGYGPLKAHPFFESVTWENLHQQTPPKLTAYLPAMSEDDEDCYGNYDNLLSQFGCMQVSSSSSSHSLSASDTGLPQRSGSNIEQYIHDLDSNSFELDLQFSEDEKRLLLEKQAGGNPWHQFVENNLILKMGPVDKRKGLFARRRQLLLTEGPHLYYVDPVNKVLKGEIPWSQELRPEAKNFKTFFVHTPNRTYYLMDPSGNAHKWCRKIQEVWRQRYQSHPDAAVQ
The following applies: at 0.1 µM.

The target of assay [2] is cAMP-dependent protein kinase catalytic subunit alpha (Homo sapiens) (UniProt P17612). The conditions noted are these: at 0.1 µM.
For assay [3] the target is unchanged. The conditions noted are these: at 1 µM.
For assay [4], the target named is Protein kinase C alpha type (Homo sapiens) (UniProt P17252). The conditions noted are these: at 0.1 µM.
For assay [5] the target is unchanged. The following applies: at 1 µM.
Assay [6] deals with Protein kinase C beta type (Homo sapiens) (UniProt P05771). The following applies: at 0.1 µM.
Assay [7] has the same target. The following applies: at 1 µM.
For assay [8], the target named is Protein kinase C eta type (Homo sapiens) (UniProt P24723). The following applies: at 0.1 µM.
The target is the same in assay [9]. The conditions noted are these: at 1 µM.
Assay [10] has as its target Protein kinase C gamma type (Homo sapiens) (UniProt P05129). The following applies: at 0.1 µM.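 Also: values are mean percent inhibition of PKC gamma.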

Structures are written as SMILES.

The term inhibition denotes the drop in the measured response relative to a control, in per cent.

Sequence of Protein kinase C eta type (Homo sapiens) (P24723 whole entry): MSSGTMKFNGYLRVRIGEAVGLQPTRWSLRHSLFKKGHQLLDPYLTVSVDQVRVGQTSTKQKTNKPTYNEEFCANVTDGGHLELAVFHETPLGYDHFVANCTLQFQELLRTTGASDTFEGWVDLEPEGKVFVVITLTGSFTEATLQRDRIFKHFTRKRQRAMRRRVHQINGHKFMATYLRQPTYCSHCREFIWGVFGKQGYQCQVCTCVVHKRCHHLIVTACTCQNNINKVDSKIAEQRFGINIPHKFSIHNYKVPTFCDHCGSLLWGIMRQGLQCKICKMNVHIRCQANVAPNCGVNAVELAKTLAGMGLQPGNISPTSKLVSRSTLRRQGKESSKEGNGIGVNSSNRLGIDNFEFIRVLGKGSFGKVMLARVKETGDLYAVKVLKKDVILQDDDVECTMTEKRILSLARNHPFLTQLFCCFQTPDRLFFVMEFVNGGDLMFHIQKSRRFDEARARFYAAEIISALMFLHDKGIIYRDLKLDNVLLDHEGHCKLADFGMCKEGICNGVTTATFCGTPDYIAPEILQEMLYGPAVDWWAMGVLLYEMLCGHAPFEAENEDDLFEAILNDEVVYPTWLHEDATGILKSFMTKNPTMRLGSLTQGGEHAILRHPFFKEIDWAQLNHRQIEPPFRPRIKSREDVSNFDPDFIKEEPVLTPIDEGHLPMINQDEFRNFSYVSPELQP
Sequence of Protein kinase C beta type (Homo sapiens) (P05771 2-671 limits assumed): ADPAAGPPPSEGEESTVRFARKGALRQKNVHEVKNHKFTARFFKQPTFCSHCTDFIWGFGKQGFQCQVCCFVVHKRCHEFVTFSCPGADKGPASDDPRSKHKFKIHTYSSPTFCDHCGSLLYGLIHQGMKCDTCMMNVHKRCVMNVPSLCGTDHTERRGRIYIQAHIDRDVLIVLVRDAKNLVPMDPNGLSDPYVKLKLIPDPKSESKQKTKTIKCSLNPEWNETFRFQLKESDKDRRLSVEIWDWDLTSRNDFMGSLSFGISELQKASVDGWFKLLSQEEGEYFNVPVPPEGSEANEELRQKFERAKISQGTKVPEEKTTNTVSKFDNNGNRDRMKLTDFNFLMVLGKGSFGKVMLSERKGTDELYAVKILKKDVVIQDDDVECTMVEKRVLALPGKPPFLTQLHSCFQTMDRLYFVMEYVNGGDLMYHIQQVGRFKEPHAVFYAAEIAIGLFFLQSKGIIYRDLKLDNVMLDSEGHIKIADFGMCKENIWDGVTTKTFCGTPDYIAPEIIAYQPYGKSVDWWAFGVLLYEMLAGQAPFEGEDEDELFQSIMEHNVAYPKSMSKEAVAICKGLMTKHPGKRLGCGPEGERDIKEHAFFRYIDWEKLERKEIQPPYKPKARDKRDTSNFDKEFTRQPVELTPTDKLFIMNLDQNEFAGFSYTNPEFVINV

Take `COc1cc(Nc2ncc(-c3ccccc3)o2)cc(OC)c1`: the inhibition in assay [1] stood at 1.45%; in [2], 1.51%; in assay [3] it was 1.67%; in assay [4], 1.19%; in assay [5], 1.72%; in assay [6], 0.24%. Further, the inhibition in assay [7] was determined as 2.31%; in assay [8], 4.07%; in [9], 6.3%; in [10] it was 0.82%.
In the case of `Cc1nnc(-c2cccc(-c3ccc(C(=O)NCC4CC4)cc3)c2)o1`, the inhibition turned out to be 2.18% in assay [1]; 1.83% in [2]; 2.07% in [3]; 0.65% in assay [4]; 1.45% in [5]; 2.27% in assay [6]. For the same compound, the inhibition was found to be 3.52% in assay [7], 3.46% in assay [8], 6.75% in assay [9] and 1.76% in assay [10].
Regarding `COc1cc2c(cc1Nc1nc(Nc3cccc(F)c3C(N)=O)c3cc[nH]c3n1)N(C(=O)CN1CCN(C(C)C)CC1)CC2`, the inhibition in assay [1] was -0.05%; in assay [2], 3.63%; in [3], 2.83%; in assay [4], 3.39%; in assay [5], 1.01%; in assay [6], 0.6%. Besides, the inhibition in assay [7] amounted to 3.47%; in assay [8] it was 0.59%; in assay [9], 1.37%; in assay [10], 1.36%.
Turning to `CCOc1ccc2c(-c3ccnc(Nc4cc(OC)cc(C(F)(F)F)c4)n3)cnn2n1`, the inhibition came to 1.07% in [1]; 0.6% in assay [2]; 3.91% in assay [3]; 0.42% in assay [4]; 5.31% in [5]; 5.55% in assay [6]. Besides, the inhibition in [7] was 2.13%; in assay [8] it was 1.53%; in assay [9] it was -0.66%; in assay [10], 1.75%.
As to `Cc1ccc(-c2cc3c(NC(=O)C4CC4)ncnc3o2)cc1`, the inhibition in assay [1] was 1.92%; in assay [2] it was 1.76%; in [3], 1.5%; in assay [4], 0.9%; in assay [5], 0.92%; in [6], 2.14%. Further, the inhibition in [7] is 2.41%; in assay [8] it was 2.1%; in assay [9], 1.62%; in assay [10], 2.91%.
For `O=C(O[C@H]1CN[C@H](C#Cc2cc3ncnc(Nc4ccc5c(ccn5Cc5cc(F)ccc5F)c4)c3s2)C1)N1CCOCC1`, the inhibition turned out to be 2.16% in assay [1]; 1.86% in assay [2]; 1.48% in [3]; 0.78% in assay [4]; 2.63% in [5]; 1.59% in assay [6]. Moreover, the inhibition in assay [7] stood at 1.27%; in assay [8], 5.63%; in [9], 3.54%; in assay [10], 1.38%.
Turning to `CNC(=O)c1cncc(/C=C/c2ccccc2C)c1`, the inhibition was 2.42% in assay [1]; 4.12% in [2]; 3.53% in [3]; 0.63% in [4]; 1.68% in assay [5]; 1.31% in assay [6]. The inhibition is 5.47% in assay [7], 4.83% in assay [8], 5.78% in assay [9] and -2.58% in [10].
Take `CNC(=O)c1ncccc1Nc1nc(Nc2cc3c(cc2OC)CCCN3C(=O)CN(C)C)nc2[nH]ccc12`: the inhibition in [1] turned out to be 3.18%; in [2] it was 1.72%; in [3], 2.56%; in assay [4] it was 1.68%; in [5], 10.7%; in assay [6] it was 1.41%. Further, the inhibition in assay [7] came to 1.37%; in [8], 2.78%; in [9], 1.52%; in assay [10] it was 5.68%.
For the compound `CS(=O)(=O)Nc1ccc(-c2ccc3c(NC(=O)C4CC4)n[nH]c3c2)cc1`, the inhibition is 2.46% in assay [1]; 1.42% in [2]; 1.85% in assay [3]; 1.17% in assay [4]; 1.78% in assay [5]; -0.7% in [6]. In addition, the inhibition in [7] came to 0.21%; in assay [8], 4.05%; in assay [9] it was 1.11%; in assay [10], 2.49%.
As to `CNC(=O)c1sc(-n2cnc3cc(OC)c(OC)cc32)cc1OCc1ccccc1C(F)(F)F`, the inhibition was found to be 1.81% in assay [1]; 2.01% in assay [2]; 2.29% in assay [3]; 0.09% in assay [4]; 0.93% in assay [5]; 1.29% in assay [6]. Further, the inhibition is -0.63% in assay [7], 3.69% in assay [8], 1.55% in [9] and 5.06% in assay [10].
Regarding `COc1ccc(Nc2ncc(-c3ccccc3)o2)cc1OC`, the inhibition in [1] is 2.22%; in [2], 0.2%; in assay [3], 1.87%; in [4], 1.08%; in assay [5] it was 4.51%; in assay [6], -0.02%. In addition, the inhibition in assay [7] is 3.24%; in assay [8] it was 0.42%; in assay [9] it was -1.25%; in assay [10], 0.58%.
As to `CCN1CCC(C(=O)Nc2n[nH]c3nnc(-c4cccc(F)c4F)cc23)CC1`, the inhibition in assay [1] is -0.53%; in assay [2], 0.16%; in assay [3] it was 0.64%; in [4] it was -0.7%; in [5], 0.27%; in [6], -0.34%. The inhibition in assay [7] was -0.14%; in assay [8] it was 0.24%; in assay [9], 0.58%; in [10], -1.51%.
